From article PMC4336329 (PLoS ONE, 2015)
The campaign covered roughly 310,000 compounds. About 14,000 (4.5%) showed an effect of 50% or more. The effect is printed as a negative number. The list comes from a sample in which strong results are over-represented; it also holds similar structures and randomly drawn compounds.

What follows are compounds tested against human ether-à-go-go-related gene (hERG) potassium channel (human, UniProt Q12809) (assay: primary screen, population patch clamp on CHO cells stably expressing hERG; higher = less effect of the substance).
Chain of human ether-à-go-go-related gene (hERG) potassium channel (Q12809 whole entry, looked up): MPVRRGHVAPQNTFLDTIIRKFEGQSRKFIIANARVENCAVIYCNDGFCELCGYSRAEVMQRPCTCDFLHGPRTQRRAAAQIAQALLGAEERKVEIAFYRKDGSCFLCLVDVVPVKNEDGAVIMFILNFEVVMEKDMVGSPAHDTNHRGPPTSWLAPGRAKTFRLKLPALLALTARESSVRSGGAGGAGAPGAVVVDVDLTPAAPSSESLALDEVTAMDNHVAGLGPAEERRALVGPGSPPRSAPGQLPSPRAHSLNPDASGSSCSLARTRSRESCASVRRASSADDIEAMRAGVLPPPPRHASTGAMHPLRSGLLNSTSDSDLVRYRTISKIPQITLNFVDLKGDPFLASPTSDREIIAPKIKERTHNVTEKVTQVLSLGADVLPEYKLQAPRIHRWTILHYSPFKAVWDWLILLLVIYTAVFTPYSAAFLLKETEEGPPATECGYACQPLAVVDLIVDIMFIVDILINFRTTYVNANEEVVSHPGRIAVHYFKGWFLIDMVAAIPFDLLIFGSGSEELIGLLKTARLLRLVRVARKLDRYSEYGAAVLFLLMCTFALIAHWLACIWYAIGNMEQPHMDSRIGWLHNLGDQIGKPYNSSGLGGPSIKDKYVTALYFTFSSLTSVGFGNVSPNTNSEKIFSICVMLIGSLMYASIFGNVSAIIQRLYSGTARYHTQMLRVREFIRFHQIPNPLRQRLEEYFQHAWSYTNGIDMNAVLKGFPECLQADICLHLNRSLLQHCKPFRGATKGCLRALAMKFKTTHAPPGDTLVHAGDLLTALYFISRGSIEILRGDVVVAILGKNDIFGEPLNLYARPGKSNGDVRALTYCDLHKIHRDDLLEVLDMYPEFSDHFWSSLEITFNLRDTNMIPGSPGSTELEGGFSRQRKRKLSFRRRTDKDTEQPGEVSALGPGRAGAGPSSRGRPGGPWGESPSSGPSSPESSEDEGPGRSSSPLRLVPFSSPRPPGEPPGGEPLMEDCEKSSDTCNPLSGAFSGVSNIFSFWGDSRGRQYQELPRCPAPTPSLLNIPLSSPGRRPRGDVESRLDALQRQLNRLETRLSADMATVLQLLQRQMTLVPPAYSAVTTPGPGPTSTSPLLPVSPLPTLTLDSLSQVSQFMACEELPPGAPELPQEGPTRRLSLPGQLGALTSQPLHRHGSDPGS
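Note: peak tail current of the secondary pulse compared with the same well before compound.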

Compound | hERG current change (%, negative = inhibition) at 10uM [%]
O=C(Cc1ccccc1)Nc1scc(-c2ccccc2)c1C(=O)N1CCOCC1 | -57.4
CN(C)CCN(C(=O)CCS(=O)(=O)c1ccccc1)c1nc2c(F)cccc2s1 | 13.6
COc1cccc(NC(=O)COC(=O)c2ccccc2F)c1 | 13.8
CCN(Cc1ccncc1)Cc1ccc(OC)c(OC)c1.O=C(O)C(=O)O | -6.49
CC1(C)Cc2c(sc(NC(=O)c3ccc(S(=O)(=O)N4CCCC4)cc3)c2C#N)C(C)(C)N1 | -8.79
Cc1ccc(C(=O)OCC(=O)Nc2cccc(S(=O)(=O)N3CCOCC3)c2)o1 | -53.1
COc1ccc(Cn2cc([N+](=O)[O-])nc2C)cc1[N+](=O)[O-] | -2.26
CCOc1ccc(S(=O)(=O)N2CCC(C(=O)NCCN3CCOCC3)CC2)cc1C | 1.77
COc1ccc(C)cc1Nc1c2c(nc3ccccc13)CCC2 | -56.7
O=C1CSC(c2ccccn2)N1c1ccc(F)cc1F (stereo not shown) | -0.569
COc1ccc2c(c1)c(C(=O)N/N=C/c1cccc(Br)c1)c(C)n2C | -15.9
CN1CCN(C(=O)c2ccccc2Nc2ccc(SC(F)F)cc2)CC1.Cl | -26
O=C(C1=C[C@H](C2CCCCC2)C[C@H](OCCCCO)O1)N1CCN(Cc2ccccc2)CC1 | -46.4
CN1CCN(c2ccccc2NC(=O)c2cc3c(s2)-c2ccccc2OC3)CC1 | -51.3
CCOc1ncnc2c1sc1nc(C)cc(C)c12 | 16
COc1ccccc1N1C(=O)CC(Sc2ccccc2N)C1=O (stereo not shown) | 0.966
O=C(COC(=O)c1cc(-c2ccccc2Cl)nc2ccccc12)Nc1ncc(C(F)(F)F)cc1Cl | -10.9
COc1ccc(CNC(=O)C(C)N2CCN(c3ccc(C(C)=O)cc3)CC2)cc1 (stereo not shown) | -55.1
Cc1ccc(S(=O)(=O)NCC2CCC(C(=O)NCc3ccc4c(c3)OCO4)CC2)cc1 (stereo not shown) | -0.473
O=c1c2ccccc2nc(Cc2cccc([N+](=O)[O-])c2)n1-c1ccc(O)cc1 | -35.5
NC(=O)COc1ccc(Cc2ncc(C(F)(F)F)cc2Cl)cc1 | -2.34
Cc1cccc(OCCc2nnc(N)s2)c1C | 15.2
CNC(=S)N1CCN(c2ccc([N+](=O)[O-])cc2)CC1 | -65.1
COc1cc(-c2noc(CCCC(=O)NCc3ccco3)n2)cc(OC)c1OC | -12.1
CCOc1[nH]n(-c2ccccc2)c(=O)c1C=NCc1cccnc1 | -48.8

Compound | hERG current change (%, negative = inhibition) at 10uM [%]
Nn1c(SCC(=O)N2CCN(S(=O)(=O)c3ccccc3)CC2)nnc1-c1cccs1 | -10.1
COc1ccc(/C=C2/SC(=O)N(CCNC(=O)C3CCCN3C(=O)c3cccs3)C2=O)cc1 (stereo not shown) | -22.8
COc1ccc(OCC2NCCc3cc(OC)c(OC)cc32)cc1 (stereo not shown) | -8.93
Clc1ccccc1Cn1c(/C=C/c2ccco2)nc2ccccc21 | 13.5
Cc1cc(C(=O)N2CCc3ccccc3C2)n[nH]1 | 5.11
N=c1c2c(ncn1Cc1ccco1)Oc1c(ccc3ccccc13)C2c1ccccc1 (stereo not shown) | -26.5
CCOc1ccccc1C1CC(c2ccccc2)Nc2nc(N)nn21.Cl (stereo not shown) | -11.9
Cc1nc2ncnn2c(N2CCN(C(c3ccccc3)c3ccccc3)CC2)c1C | -47.7
CCc1noc(C)c1C(=O)Nc1cccc(S(=O)(=O)N2CCCCCC2)c1 | -56
O=C(c1ccccc1)N1N=C(c2ccccc2)CC1c1ccccc1[N+](=O)[O-] (stereo not shown) | 13.4
COc1cccc(N2CCN(C(=O)c3cc(-c4ccc(F)cc4)[nH]c3C)CC2)c1 | -68.4
CC1CCN(c2c(NCC3CCC(C(=O)N4CCCC(C)C4)CC3)c(=O)c2=O)CC1 (stereo not shown) | 2.75
COc1cc(-c2nc(CCNC(=O)c3ccco3)cs2)cc(OC)c1OC | -24.7
C[C@]12CC[C@@H](O)C[C@H]1CC[C@@H]1[C@@H]2CC[C@]2(C)C(=O)CC[C@@H]12 | -3.43
CCC(C)(C)n1nnnc1C(c1ccc(OC)cc1)N1CCN(C(=O)c2ccco2)CC1 (stereo not shown) | -41.6
COc1ccc(N2CCN(C(C)=C3C(=O)c4ccccc4C3=O)CC2)cc1 | -53.3
O=c1oc2ccccc2cc1-c1cn2ccccc2n1 | 11.9
Cc1ccc(C)n1CCN1CCN(C(=O)CSc2nc3ccccc3nc2N2CCOCC2)CC1 | -54.5
CC(Sc1nnc(-c2ccc(OC(F)F)cc2)n1N)C(=O)NCC1CCCO1 (stereo not shown) | -24.2
CCCC1=Nc2cc(C(=O)NCCN3CCOCC3)ccc2Sc2ccc(C)cc21 | -34.3
CCN1CCN(c2ccc(S(=O)(=O)N3CCCCC3)cc2NC(=O)c2cccc(Cl)c2)CC1 | -34.6
Cc1c(NC2=CC(=O)CCC2)c(=O)n(-c2ccccc2)n1C | 8.37
CC1CCN(C(=O)c2ccc(Br)c(S(=O)(=O)N3CCOCC3)c2)CC1 | -3.74
CCCc1cc(=O)oc2c(C)c(OCC(=O)N3C[C@H]4C[C@@H](C3)c3cccc(=O)n3C4)ccc12 | -23.9
c1cncc(-c2nc(NCC3CCCO3)c3ccccc3n2)c1 (stereo not shown) | 7.02

Compound | hERG current change (%, negative = inhibition) at 10uM [%]
CCN(CC)C(=O)CSc1nc2ccsc2c(=O)n1CCCC(=O)NCCc1ccc(S(N)(=O)=O)cc1 | 24.7
COC(=O)c1ccc(Cl)c(NC(=O)CN(c2ccc3c(c2)OCO3)S(C)(=O)=O)c1 | 7.68
Cc1cccc(CN2CCC(CNC(=O)CSc3cc(=O)n(C)c4cc(Cl)ccc34)CC2)c1 | -69.7
CCc1ccc(NS(=O)(=O)c2c(C)noc2C)cc1 | -10.3
O=C(O)c1cc(-c2ccc(Cl)cc2)n(-c2ccc(Cl)cc2)n1 | 38.2
CN1CCN(C(=O)CSc2ccc(C(F)(F)F)cc2[N+](=O)[O-])CC1 | -10.2
COc1ccc(N(C(=O)c2snc(C(N)=O)c2N)C(C(=O)NC2CCCC2)c2cc(OC)ccc2OC)c(OC)c1 (stereo not shown) | 20.9
CN(CCc1ccccn1)C1CC(=O)N(c2ccc(Cl)cc2)C1=O (stereo not shown) | 6.39
COc1ccc(/C=C/C(=O)c2ccc3c4c(cccc24)CC3)cc1OC | 20.8
COc1ccc(C(NC(=O)c2cccnc2)c2cc(Cl)c3cccnc3c2O)cc1OC (stereo not shown) | 10.5
CCCn1c(SC(C)C(=O)N2CCOCC2)nc2ccc(Br)cc2c1=O (stereo not shown) | -56.1
O=C(CCN1C(=O)c2ccccc2C1=O)OCN1C(=O)c2ccccc2C1=O | -11.5
COc1cccc(CN(C)CC(=O)Nc2sc3c(c2C#N)CCC3)c1OC | 10.3
O=C(O)Cn1c(=O)n(Cc2ccccc2)c2ccccc21 | 23.4
O=[N+]([O-])c1cccc(CN2CCN(c3ncccn3)CC2)c1 | -1.26
CCCCC1=NN(C(=O)c2ccncc2)C(O)(C(F)(F)F)C1 (stereo not shown) | 23.1
CN=C(NC1CCCCC1)c1ccc([N+](=O)[O-])cc1 | 1.68
Cc1ccc(S(=O)(=O)N(C)CC(=O)OCC(=O)c2c(N)n(C)c(=O)n(C)c2=O)cc1 | -47.1
COc1ccccc1CN(C)C(=O)c1cccc(S(=O)(=O)N2CCc3ccccc3C2)c1 | -4.08
CN1CCc2ccc(NC(=O)c3ccc(C(F)(F)F)cc3)cc2C1 | -53.8
COc1ccccc1-n1c(=O)c2c3c(sc2n2c(SC)nnc12)CCC3 | -12.5
Cc1ccc(OCC(O)CN2CCOCC2)cc1C.Cl (stereo not shown) | 17.7
Cl.N=c1c2c(n(Cc3ccc(Cl)cc3)c3c1CCC3)CCC2 | -2.06
CC(C)OCCCN(C)C1CCN(S(=O)(=O)c2ccc(-c3ccc(=O)[nH]n3)s2)CC1 | -35.8
Cl.Oc1ccc2c3c1O[C@H]1c4[nH]c5ccccc5c4C[C@@]4(O)[C@@H](C2)N(CC2CC2)CC[C@]314 | -63

Compound | hERG current change (%, negative = inhibition) at 10uM [%]
COC(=O)c1c(N)sc(C(C)=O)c1C | 0.466
CCOC(=O)c1c(C)[nH]c(C)c1S(=O)(=O)NCC1CCN(Cc2cccc(Cl)c2)CC1 | -20.5
COc1ccc(/C=C/C=C2\NC(=S)NC2=O)cc1 | 22.1
COc1ccc(NC(=O)CCc2nc3ccccc3s2)c(OC)c1 | -0.68
CC1CC2(CC(C)(C(=O)CSc3nc4ccccc4s3)OC2=O)C(=O)O1 (stereo not shown) | -1.16
O=C1C=C(O)CC(c2ccco2)C1 (stereo not shown) | 9.75
Cc1cccc(OCCCC(=O)NNC(=O)c2ccc(F)cc2)c1 | -7.21
CCN(CCCNC(=O)CSc1cc(=O)n(C)c2cc(Cl)ccc12)Cc1ccccc1 | -58.8
Cc1ccc(CCNC(=O)C(C)n2nc(C)c3c(C)n(-c4ccccc4)nc3c2=O)cc1 (stereo not shown) | -36.3
COc1ccc(S(=O)(=O)NCC(c2ccc(C)cc2)N2CCN(C)CC2)cc1OC (stereo not shown) | -25.6
CCCOc1ccc(C(C)=O)cc1CN1CCOCC1.Cl | 2.99
CCOC(=O)c1c(-c2ccccc2)csc1NC(=O)CCN1CCOCC1.O=C(O)C(=O)O | -33.2
CCCCn1c(CN2CCN(c3ccc(F)cc3)CC2)nc2c1c(=O)n(C)c(=O)n2C | -25
C[C@H](NC(=O)c1ccco1)C(=O)N1CCCC1 | 21.7
COc1ccc(COC(=O)C2CCN(C(=O)c3ccc(Cl)cc3)CC2)cc1F | -52.2
COc1cccc(CCNCc2cccc(C(F)(F)F)c2)c1.O=C(O)C(=O)O | -3.46
CC(=O)N1N=C(c2ccccc2)CC1c1ccccc1[N+](=O)[O-] (stereo not shown) | 2.95
CCN(CC)CC(O)CN1c2ccccc2Sc2ccccc21 (stereo not shown) | -25
CC(C)Oc1ccc(CNCCC2(C(C)C)CCOC(C)(C)C2)cc1 (stereo not shown) | -45.4
CCCCNC(=O)c1cc2c(=O)n3cccc(C)c3nc2n(CCN2CCOCC2)c1=N | -86
Cc1ccccc1C(=O)Nc1ccc2c(c1)OCCO2 | 6.96
CC1CC(C)CN(CCCNC(=O)c2cc3c(s2)-c2ccccc2OC3)C1 (stereo not shown) | -70.2
